Measurements as given in PubChem BioAssay (NCI).
Several values for one entry are separate records, joined by “and”; a condition that tells them apart may be missing. Identical values can stand only once. This is part of a sample that, as a whole, favours compounds with a hit. Of some 83,000 tested, about 20% had one in any assay.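 Assay: single dose, 48 h. Readout: percent growth (0 = no net growth; negative = cell death). Active: <10.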 Activity calls are given as the source filed them.

test system: OVCAR-8 ovarian; experiment: NCI-60 one-dose screen, 48 h (100 = growth as untreated, 0 = no growth, -100 = all killed); conditions: 10 µM
Experimental: Growth inhibition of the OVCAR-8 human tumor cell line is measured as a screen for anti-cancer activity. Cells are grown in 96 well plates and exposed to the test compound for 48 hours. Compounds are tested at a single concentration, which is 10^-5 M for most compounds. The reported endpoint is percent growth (GI% or GIPRCNT), where numbers from 0 - 100% represent growth inhibition, and numbers from -100% - 0 represent cell death. For example, a value of 40 represents 60% growth inhibition. A value of 0 means no net growth occurred over the course of the experiment. A value of -40 indicates 40% of cells at the beginning of the experiment died by the end of the experiment. A value of -100 means all cells are dead at the end of the experiment.
NCI-60 Human Tumor Cell Lines Screen was performed using the standard one-dose NCI protocol, which is described in more detail at https://dtp.cancer.gov/discovery_development/nci-60/default.htm.
Compounds with GIPRCNT values below 10 were considered active. Activity score was based on GIPRCNT using the following formula: […]
Score is 0 for GIPRCNT values of 100 or above, 50 for GIPRCNT values of 0, and 100 for GIPRCNT values of -100.

Compound	growth
O=C(Nc1c(Cl)cccc1Cl)Oc1cccc2cccnc12	27% (inactive)
COc1ccc(-c2cscc2N)cc1	77.6% (inactive)
CN(C)C(=O)c1ccc(SC(=S)NCc2ccccc2)cc1	106% (inactive)
O=C(O)c1c(Cl)c(Cl)c(Cl)c(Cl)c1-c1c2cc(I)c(=O)c(I)c-2oc2c(I)c(O)c(I)cc12	107% (inactive) and 105% (inactive) and 91.4% (inactive)

same assay, conditions: 10 µM unless noted

Compound	growth
COC(=O)c1nc(=S)[nH]c(C(=O)OC)c1C(=O)c1ccccn1	20.6% (inactive)
Cn1c2c(c3ccccc31)CCN1C[C@@H]3CCCC[C@H]3C[C@@H]21	20.2% (inactive)
CC1OC(OC2C(OC3CCC4(C)C(CCC5(C)C4CC=C4C6CC(C)(C)CCC6(CO)C(O)CC45C)C3(C)C)OC(C(=O)O)C(OC3OC(COC4OC(CO)C(O)C(O)C4O)C(O)C(O)C3O)C2O)C(O)C(O)C1O (stereo not given)	-51.8% (active)
CCCCCCCCCCCCCCCCN(CC)CC	-38.3% (active)
NC(=S)N/N=C/c1ccc(Cl)s1	106% (inactive)
N#CSCc1ccc(CSC#N)c(Cl)c1	95.6% (inactive)
COC(=O)[C@@]12OC[C@]34[C@H]([C@@H](O)[C@@H]1O)[C@@]1(C)[C@H](O)C(=O)C=C(C)[C@@H]1C[C@H]3OC(=O)C(OC(C)=O)[C@@H]24 (stereo not given in full)	-18.6% (active)
CNc1ccc2c(c1)c1ccccc1n2C	100% (inactive)
CC(=O)C(=Cc1ccc(C=C(C(C)=O)C(C)=O)cc1)C(C)=O	2.83% (active)
N#CSCc1ccc(Cl)c(CSC#N)c1	61.9% (inactive)
CN1c2ccccc2C(C)(C)C12C=Cc1cc(O)ccc1O2 (stereo not given)	67.3% (inactive)
CCC1OC(OC)C=CC1=O (stereo not given)	117% (inactive)
CN(C)CCOc1ccc2c(c1)C(=O)/C(=C\c1ncc([N+](=O)[O-])n1C)C2	1.01% (active)
Nc1ccc(SSc2ccc(N)cc2)cc1	88% (inactive)
Nc1nc(N)c2c(ccc3c2ccn3Cc2cccc([N+](=O)[O-])c2)n1	-54.4% (active)
C/C=C1\SC(=S)NC1=O	103% (inactive)

Compound	growth
O[C@H]1[C@H]2c3cc4c(cc3CN3CCC(=C[C@@H]1O)[C@H]23)OCO4	26.7% (inactive)
CC(=O)Nc1cccc2cc(O)ccc12	106% (inactive) and 100% (inactive) and 94.3% (inactive)
CC1OC2CC(=O)OC2C2=C1C(=O)c1c(O)cccc1C2=O (stereo not given)	-14.7% (active)
CN(C)c1ccc(N=Nc2cccc3ccccc23)cc1	94.8% (inactive)
COc1ccc(N=N/N=c2\sc3cc(OC)ccc3n2C)cc1	75.1% (inactive)
Cc1cc(C(C)(CC(C)C)c2ccc(O)c(C)c2)ccc1O	91.2% (inactive)
CN(C)c1ccc(C(=C2C=CC(=[N+](C)C)C=C2)c2ccc(N(C)C)cc2)cc1 (tested in a mixture with another compound)	-23.2% (active)
Oc1c(Br)c(Br)c(O)c(Br)c1Br	102% (inactive)
O=C(O)C1C2CC3C(OC(=O)C31)C2Br (stereo not given)	97.8% (inactive) and 100% (inactive)
N#CSCC(=O)c1ccc(Cl)cc1	63.7% (inactive)
CCCCCCC(C)c1ccccc1O (stereo not given) (tested in a mixture with another compound)	110% (inactive)
CCOC(=O)/C=C/c1ccc([N+](=O)[O-])o1	11.4% (inactive)
O=C1c2ccccc2C(=O)c2sc(Nc3ccc(Cl)cc3)nc21	10.6% (inactive)
Nc1nc(N)c2nc(CNc3ccc(C(=O)NC(CCC(=O)O)C(=O)O)cc3)cnc2n1 (stereo not given)	31.7% (inactive) and 34.9% (inactive)
O=C1c2ccccc2C(=O)c2sc(Nc3cccc(Cl)c3)nc21	1.49% (active)
O=C1OCc2cccc3cccc1c23	101% (inactive)

same assay, conditions: 100 µM

Compound	growth
O=C(Nc1c(Cl)cccc1Cl)Oc1cccc2cccnc12	10.2% (inactive)
COc1ccc(-c2cscc2N)cc1	48.9% (inactive)
CN(C)C(=O)c1ccc(SC(=S)NCc2ccccc2)cc1	-6.08% (active)
O=C(O)c1c(Cl)c(Cl)c(Cl)c(Cl)c1-c1c2cc(I)c(=O)c(I)c-2oc2c(I)c(O)c(I)cc12	-13.2% (active)
